Compounds without any hit were thinned out: in the full panel of roughly 79,000, 15% have a hit. Activity calls are given as the source filed them. No stated cut-off is given here; in the data, active means growth inhibition above about 70%; inactive means the rest.
Tests used:
[1] = NCI Yeast Anticancer Drug Screen. Data for the wt1 strain (AID 149);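 further: 0% = growth of vehicle-treated wt1 cultures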; conditions: S. cerevisiae wt1 strain (SPY 50644) growth inhibition, active compounds read high
Outline: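 wt1 strain grown with compound or vehicle; inhibition taken from the growth difference.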

[2] = NCI Yeast Anticancer Drug Screen. Data for the rad50EPP+ strain (AID 151);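 further: 0% = growth of vehicle-treated control cultures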; conditions: S. cerevisiae rad50 mutant strain, active compounds read high
Outline: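 Compounds were applied to the rad50EPP+ yeast strain, which bears a defined DNA repair alteration, and growth inhibition was determined relative to vehicle-treated cultures.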

[3] = NCI Yeast Anticancer Drug Screen. Data for the mgt1 strain (AID 153); conditions: S. cerevisiae mgt1 mutant growth inhibition, active compounds read high
Outline: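 Strain: mgt1 yeast, one of a set carrying defined DNA damage repair or cell cycle control alterations. Compound-treated growth compared with vehicle.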

[4] = NCI Yeast Anticancer Drug Screen. Data for the rad50 strain (AID 155);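 further: 0% = growth of vehicle-only cultures of the same strain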; conditions: S. cerevisiae rad50 strain growth inhibition, active compounds read high
Outline: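 DNA repair mutant yeast, compound exposure, growth read-out; inhibition is taken relative to vehicle.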

[5] = NCI Yeast Anticancer Drug Screen. Data for the mec2-1 strain (AID 157); conditions: S. cerevisiae mec2-1 strain, active compounds read high
Outline: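 Strain: mec2-1 (DNA repair/cell cycle alteration). Compound exposure, then growth measured; inhibition expressed relative to vehicle.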

[6] = NCI Yeast Anticancer Drug Screen. Data for the rad14 strain (AID 159);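 further: 0% = growth of vehicle-treated control cultures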; conditions: S. cerevisiae rad14 strain growth inhibition, active compounds read high
Outline: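 DNA repair-defective yeast, compound-exposed; % growth inhibition derived by comparison with vehicle-treated controls.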

[7] = NCI Yeast Anticancer Drug Screen. Data for the sgs1 mgt1 strain (AID 161);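 further: 0% = growth of cultures given vehicle only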; conditions: S. cerevisiae sgs1 mgt1 strain, active compounds read high
Outline: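 Genetically altered yeast, compound exposure, growth inhibition relative to vehicle.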

[8] = NCI Yeast Anticancer Drug Screen. Data for the CLN2oe strain (AID 163);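 further: 0% = growth of vehicle-only control cultures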; conditions: S. cerevisiae CLN2oe strain, active compounds read high
Outline: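 Growth of a genetically modified yeast strain is measured after compound exposure and compared with cultures given vehicle alone.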

[9] = NCI Yeast Anticancer Drug Screen. Data for the cln2 rad14 strain (AID 165);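 further: 0% = growth equal to vehicle treated cultures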; conditions: S. cerevisiae cln2 rad14 strain, active compounds read high
Outline: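 Compounds are applied to the cln2 rad14 yeast strain, and growth is then compared with that of vehicle-treated cultures to give inhibition.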

[10] = NCI Yeast Anticancer Drug Screen. Data for the bub3 strain (AID 167); conditions: S. cerevisiae bub3 mutant strain, active compounds read high
Outline: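 In this screen, a yeast mutant lacking normal mitotic checkpoint function is challenged with compound. Relative growth versus vehicle gives the inhibition value.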

[11] = NCI Yeast Anticancer Drug Screen. Data for the wt2 strain (AID 169);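 further: 0% = growth of vehicle-treated yeast cultures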; conditions: S. cerevisiae wt2 strain growth inhibition, active compounds read high
Outline: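 This strain belongs to a panel of yeast strains with defined genetic alterations in DNA damage repair or cell cycle control. Compounds are applied, and growth inhibition is measured against vehicle-treated cultures.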

[12] = NCI Yeast Anticancer Drug Screen. Data for the mlh1 strain (AID 171);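 further: 0% = growth of vehicle-treated control cultures of the same strain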; conditions: S. cerevisiae mlh1 strain growth inhibition, active compounds read high
Outline: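 Growth of the mutant yeast strain after compound exposure, expressed as inhibition relative to vehicle-only controls.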

[13] = NCI Yeast Anticancer Drug Screen. Data for the sgs1 strain (AID 173);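 further: 0% = growth of vehicle-only control cultures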; conditions: S. cerevisiae sgs1 mutant, active compounds read high
Outline: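 Growth of a yeast strain bearing a defined genetic alteration is measured after compound treatment. Inhibition is expressed relative to vehicle-only controls.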

[14] = NCI Yeast Anticancer Drug Screen. Data for the mlh1 rad18 strain (AID 175); conditions: S. cerevisiae mlh1 rad18 strain growth inhibition, active compounds read high
Outline: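 Read-out is yeast growth inhibition, calculated against vehicle-only controls. The compound was applied to a strain engineered with DNA damage repair alterations.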

[15] = NCI Yeast Anticancer Drug Screen. Data for the rad18 strain (AID 177); conditions: S. cerevisiae rad18 mutant growth inhibition, active compounds read high
Outline: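 Growth of the mutant yeast strain after compound exposure, normalised to vehicle-only cultures.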

[16] = at 5.0 µM (retest, dose inferred, filed as 0.5)
[17] = at 50.0 µM (retest, dose inferred, filed as 5.0)

Measured: growth inhibition

c1cc2ccc3cc4ncccc4c4ccc(c1)c2c34
active: [1]; at 100.0 µM 75% | [2]; at 11.0 µM 73% | [2]; at 33.0 µM 92% | [2]; at 100.0 µM 92% | [3]; at 33.0 µM 76% | [3]; at 100.0 µM 84% | [4]; [16] 74% | [4]; at 11.0 µM 70% | [4]; at 33.0 µM 93% | [4]; [17] 96% | [4]; at 50.0 µM 97.9% | [4]; at 100.0 µM 93% | [5]; [17] 97% | [5]; at 50.0 µM 97.5% | [5]; at 100.0 µM 82% | [6]; at 100.0 µM 79% | [7]; [17] 93% | [7]; at 50.0 µM 98.2% | [9]; [17] 90% | [9]; at 50.0 µM 92.3% | [10]; at 33.0 µM 84% | [10]; [17] 96% | [10]; at 50.0 µM 98.9% | [10]; at 100.0 µM 90% | [11]; at 100.0 µM 85% | [12]; at 33.0 µM 83% | [12]; at 100.0 µM 88% | [13]; at 33.0 µM 83% | [13]; at 100.0 µM 85% | [14]; [17] 97% | [14]; at 50.0 µM 97.8% | [15]; at 33.0 µM 87% | [15]; at 100.0 µM 90%
inactive: [1]; at 1.2 µM -2% | [1]; at 3.7 µM 3% | [1]; at 11.0 µM 9% | [1]; at 33.0 µM 54% | [2]; at 1.2 µM 8% | [2]; at 3.7 µM 35% | [3]; at 1.2 µM -2% | [3]; at 3.7 µM -1% | [3]; at 11.0 µM 11% | [4]; at 1.2 µM 2% | [4]; at 3.7 µM 13% | [5]; at 1.2 µM -2% | [5]; at 3.7 µM 1% | [5]; [16] 23% | [5]; at 11.0 µM 13% | [5]; at 33.0 µM 65% | [6]; at 1.2 µM 1% | [6]; at 3.7 µM 7% | [6]; at 11.0 µM 20% | [6]; at 33.0 µM 68% | [7]; [16] 34% | [8]; at 1.2 µM -3% | [8]; at 3.7 µM -3% | [8]; at 11.0 µM 1% | [8]; at 33.0 µM 21% | [8]; at 100.0 µM 65% | [9]; [16] 15% | [10]; at 1.2 µM -2% | [10]; at 3.7 µM 1% | [10]; [16] 27% | [10]; at 11.0 µM 36% | [11]; at 1.2 µM 0% | [11]; at 3.7 µM 0% | [11]; at 11.0 µM 15% | [11]; at 33.0 µM 53% | [12]; at 1.2 µM -2% | [12]; at 3.7 µM 0% | [12]; at 11.0 µM 22% | [13]; at 1.2 µM -2% | [13]; at 3.7 µM 0% | [13]; at 11.0 µM 25% | [14]; [16] 32% | [15]; at 1.2 µM 4% | [15]; at 3.7 µM 7% | [15]; at 11.0 µM 35%

— PubChem BioAssay (NCI)
